Reference: PubChem BioAssay AID1159580 (chemical genetic matrix, 2015)
The whole screen tested about 5,500 compounds, of which about 2,000 (36%) were called active. Not shown: some 18% with an inconclusive outcome. Rule as the data show it: active = normalized growth mostly below about 0.91 (no sharp cut-off); inconclusive = no clear call, values can overlap the other calls; inactive = mostly above about 0.92. The list shows a part of the results.

Assay: chemical genetic growth profiling, strain panel (AID 1159580);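 also: tested at 20 µM; growth read once vehicle control cultures reached saturation at 30 °C; 1 = growth at the plate median or of vehicle wells; lower values mean less growth of the strain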
Conditions: growth OD

Measured: normalized growth

CC1(C)O[C@H]2[C@H](O)C[C@](O)(C(N)=O)C[C@H]2O1
inactive: S. cerevisiae deletion strains, locus YJR075W, strain HOC1, stronger effect = lower value 1.03 | S. cerevisiae deletion strains, locus YKL009W, strain mrt4, stronger effect = lower value 1.04 | S. cerevisiae deletion strains, locus YKL068W, stronger effect = lower value 1.01 | S. cerevisiae deletion strains, locus YKL085W, strain MDH1 (second series), stronger effect = lower value 1.03 | S. cerevisiae deletion strains, locus YKL085W, strain MDH1, stronger effect = lower value 1.03 | S. cerevisiae deletion strains, locus YKL160W, strain elf1, stronger effect = lower value 1 | S. cerevisiae deletion strains, locus YKL190W, strain CNB1, stronger effect = lower value 1.02 | S. cerevisiae deletion strains, locus YKR001C, strain vps1, stronger effect = lower value 1.06 | S. cerevisiae deletion strains, locus YKR026C, strain gcn3, stronger effect = lower value 1.01 | S. cerevisiae deletion strains, locus YKR091W, strain srl3, stronger effect = lower value 1.02 | S. cerevisiae deletion strains, locus YLL001W, strain dnm1, stronger effect = lower value 0.999 | S. cerevisiae deletion strains, locus YLL026W, stronger effect = lower value 1.01 | S. cerevisiae deletion strains, locus YLL041C, strain sdh2, stronger effect = lower value 1.02 | S. cerevisiae deletion strains, locus YLR027C, strain aat2, stronger effect = lower value 1.03 | S. cerevisiae deletion strains, locus YLR039C, strain RIC1, stronger effect = lower value 1.25 | S. cerevisiae deletion strains, locus YLR058C, strain SHM2, stronger effect = lower value 1.04 | S. cerevisiae deletion strains, locus YLR102C, strain apc9, stronger effect = lower value 1.01 | S. cerevisiae deletion strains, locus YLR113W, strain HOG1, stronger effect = lower value 1.02 | S. cerevisiae deletion strains, locus YLR221C, strain rsa3, stronger effect = lower value 1.02 | S. cerevisiae deletion strains, locus YLR258W, strain gsy2, stronger effect = lower value 1.01 | S. cerevisiae deletion strains, locus YLR262C, strain YPT6 (second series), stronger effect = lower value 1.08 | S. cerevisiae deletion strains, locus YLR268W, strain sec22, stronger effect = lower value 1.05 | S. cerevisiae deletion strains, locus YLR320W, strain mms22, stronger effect = lower value 1.03 | S. cerevisiae deletion strains, locus YLR330W, strain CHS5, stronger effect = lower value 1.02 | S. cerevisiae deletion strains, locus YLR342W, strain FKS1 (second series), stronger effect = lower value 1.03 | S. cerevisiae deletion strains, locus YLR342W, strain FKS1, stronger effect = lower value 1.01 | S. cerevisiae deletion strains, locus YLR357W, strain rsc2, stronger effect = lower value 1.01 | S. cerevisiae deletion strains, locus YLR370C, strain arc18, stronger effect = lower value 1.02 | S. cerevisiae deletion strains, locus YLR371W, strain rom2, stronger effect = lower value 1.05 | S. cerevisiae deletion strains, locus YLR384C, strain iki3, stronger effect = lower value 1.02 | S. cerevisiae deletion strains, locus YLR418C, strain cdc73, stronger effect = lower value 1.09 | S. cerevisiae deletion strains, locus YML016C, strain PPZ1, stronger effect = lower value 1.03 | S. cerevisiae deletion strains, locus YML032C, strain rad52, stronger effect = lower value 1.03 | S. cerevisiae deletion strains, locus YML120C, strain ndi1, stronger effect = lower value 1.01 | S. cerevisiae deletion strains, locus YML124C, strain tub3, stronger effect = lower value 1.02 | S. cerevisiae deletion strains, locus YMR058W, strain fet3, stronger effect = lower value 1.02 | S. cerevisiae deletion strains, locus YMR078C, strain ctf18, stronger effect = lower value 1.03 | S. cerevisiae deletion strains, locus YMR125W, strain sto1, stronger effect = lower value 1 | S. cerevisiae deletion strains, locus YMR129W, stronger effect = lower value 1.01 | S. cerevisiae deletion strains, locus YMR205C, strain PFK2, stronger effect = lower value 1.02 | S. cerevisiae deletion strains, locus YMR223W, strain ubp8, stronger effect = lower value 1.05 | S. cerevisiae deletion strains, locus YMR231W, strain pep5, stronger effect = lower value 1.01 | S. cerevisiae deletion strains, locus YMR307W, strain GAS1, stronger effect = lower value 1.27 | S. cerevisiae deletion strains, locus YNL067W, strain RPL9B, stronger effect = lower value 1.01 | S. cerevisiae deletion strains, locus YNL071W, strain lat1, stronger effect = lower value 1.03 | S. cerevisiae deletion strains, locus YNL153C, strain GIM3, stronger effect = lower value 1.05 | S. cerevisiae deletion strains, locus YNL183C, strain NPR1, stronger effect = lower value 0.945 | S. cerevisiae deletion strains, locus YNL209W, strain ssb2, stronger effect = lower value 1.02 | S. cerevisiae deletion strains, locus YNL233W, strain BNI4, stronger effect = lower value 1.07 | S. cerevisiae deletion strains, locus YNL248C, strain rpa49, stronger effect = lower value 1.01 | S. cerevisiae deletion strains, locus YNL250W, strain rad50, stronger effect = lower value 1.06 | S. cerevisiae deletion strains, locus YNL271C, strain bni1, stronger effect = lower value 1.04 | S. cerevisiae deletion strains, locus YNL298W, strain CLA4, stronger effect = lower value 1.02 | S. cerevisiae deletion strains, locus YNL307C, strain MCK1, stronger effect = lower value 1.03 | S. cerevisiae deletion strains, locus YNL322C, strain KRE1 (second series), stronger effect = lower value 1.01 | S. cerevisiae deletion strains, locus YNL322C, strain KRE1, stronger effect = lower value 1.02 | S. cerevisiae deletion strains, locus YNR049C, strain mso1, stronger effect = lower value 1.02 | S. cerevisiae deletion strains, locus YNR052C, strain pop2, stronger effect = lower value 1.03 | S. cerevisiae deletion strains, locus YOL012C, strain htz1 0.602 | S. cerevisiae deletion strains, locus YOL147C, strain pex11, stronger effect = lower value 1.01 | S. cerevisiae deletion strains, locus YOR001W, strain rrp6, stronger effect = lower value 1.04 | S. cerevisiae deletion strains, locus YOR061W, strain CKA2, stronger effect = lower value 1.03 | S. cerevisiae deletion strains, locus YOR069W, strain VPS5, stronger effect = lower value 1.02 | S. cerevisiae deletion strains, locus YOR070C, strain gyp1, stronger effect = lower value 1.01 | S. cerevisiae deletion strains, locus YOR080W, strain dia2, stronger effect = lower value 1.01 | S. cerevisiae deletion strains, locus YOR083W, strain WHI5, stronger effect = lower value 1.02 | S. cerevisiae deletion strains, locus YOR106W, strain vam3, stronger effect = lower value 1.01 | S. cerevisiae deletion strains, locus YOR136W, strain idh2, stronger effect = lower value 1.04 | S. cerevisiae deletion strains, locus YOR144C, strain elg1, stronger effect = lower value 1.01 | S. cerevisiae deletion strains, locus YOR184W, strain ser1, stronger effect = lower value 1.06 | S. cerevisiae deletion strains, locus YOR231W, strain MKK1, stronger effect = lower value 0.989 | S. cerevisiae deletion strains, locus YOR265W, strain rbl2, stronger effect = lower value 1.01 | S. cerevisiae deletion strains, locus YOR270C, strain vph1, stronger effect = lower value 1.06 | S. cerevisiae deletion strains, locus YOR290C, strain snf2, stronger effect = lower value 1.03 | S. cerevisiae deletion strains, locus YOR316C, strain cot1, stronger effect = lower value 1.02 | S. cerevisiae deletion strains, locus YPL051W, strain arl3, stronger effect = lower value 0.997 | S. cerevisiae deletion strains, locus YPL055C, strain LGE1, stronger effect = lower value 1.09 | S. cerevisiae deletion strains, locus YPL078C, strain atp4, stronger effect = lower value 1.01 | S. cerevisiae deletion strains, locus YPL106C, strain sse1, stronger effect = lower value 0.996 | S. cerevisiae deletion strains, locus YPL240C, strain hsp82, stronger effect = lower value 1.01 | S. cerevisiae deletion strains, locus YPL241C, strain CIN2, stronger effect = lower value 1.02 | S. cerevisiae deletion strains, locus YPL256C, strain CLN2, stronger effect = lower value 0.995 | S. cerevisiae deletion strains, locus YPR119W, strain clb2, stronger effect = lower value 1.03 | S. cerevisiae deletion strains, locus YPR141C, strain kar3, stronger effect = lower value 1.03 | S. cerevisiae deletion strains, locus YPR163C, strain tif3, stronger effect = lower value 1.04 | S. cerevisiae deletion strains, locus YPR167C, strain met16, stronger effect = lower value 1.04 | S. cerevisiae deletion strains, strain wtn01, stronger effect = lower value 1.03 | S. cerevisiae strains, strain wild type, stronger effect = lower value 1.06
